# Key:
# Assay type in all cases: functional
# [1] = target: Solute carrier family 2, facilitated glucose transporter member 1 (Homo sapiens) (UniProt P11166); test: ST_JUDE_LEISH: Cytotoxicity at 2uM final concentration against transgenic Leishmania Mexicana promastigotes LmGLUT1 that are glucose transport deficient and complemented with the human glucose transporter GLUT1. Activity is measured by DNA content using SYBR green in vitro
# [2] = target: Hexose transporter 1 (Plasmodium falciparum) (UniProt O97467); test: ST_JUDE_LEISH: Cytotoxicity at 2uM final concentration against transgenic Leishmania Mexicana promastigotes LmPfHT that are glucose transport deficient and complemented with the Plasmodium falciparum hexose transporter. Activity is measured by DNA content using SYBR green in vitro
# [3] = target: Glucose transporter (Leishmania mexicana) (UniProt O61059); test: ST_JUDE_LEISH: Cytotoxicity at 2uM final concentration against transgenic Leishmania Mexicana promastigotes LmGT2 that are glucose transport deficient and complemented with the L. Mexicana glucose transporter 2. Activity is measured by DNA content using SYBR green in vitro
# Chain of Solute carrier family 2, facilitated glucose transporter member 1 (Homo sapiens) (P11166 whole entry): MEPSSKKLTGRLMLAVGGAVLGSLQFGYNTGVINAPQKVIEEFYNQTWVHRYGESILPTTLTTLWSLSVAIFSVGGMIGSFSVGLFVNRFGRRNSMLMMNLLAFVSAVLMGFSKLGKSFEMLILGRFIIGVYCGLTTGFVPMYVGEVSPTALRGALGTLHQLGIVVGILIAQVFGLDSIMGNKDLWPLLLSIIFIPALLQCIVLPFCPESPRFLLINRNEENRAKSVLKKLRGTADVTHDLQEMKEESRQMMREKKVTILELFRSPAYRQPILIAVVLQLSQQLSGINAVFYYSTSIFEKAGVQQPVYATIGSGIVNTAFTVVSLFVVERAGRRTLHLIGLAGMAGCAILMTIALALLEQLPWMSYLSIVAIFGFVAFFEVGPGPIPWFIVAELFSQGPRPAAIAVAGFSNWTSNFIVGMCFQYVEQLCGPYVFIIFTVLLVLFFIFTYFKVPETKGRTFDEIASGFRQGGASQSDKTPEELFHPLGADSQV
SMILES,inhibition [1],inhibition [2],inhibition [3]
CC1CN(c2cccc3c2nc(-c2cncc(C#N)c2)n3CCNCc2ccccc2)CC(C)O1 (stereo unspecified),3.09%,2.38%,2.56%
CCNc1cc(C)nc(Nc2ccc(NC(=O)c3ccccc3Br)cc2)n1,8.09%,9.16%,4.36%
c1cc(CN2CCN(c3ccncc3)CC2)cc(-c2ccc(-c3nc4ccccc4[nH]3)s2)c1,3.45%,2.53%,2.03%
COc1ccc(-c2ccc(NC(=O)c3ccc(C#N)cc3)cc2)cc1CN1CCCC1,1.22%,0.11%,-3.17%
O=C(Nc1ccc2c(c1)CCN2C1CCN(Cc2ccc(O)cc2)C1)c1ccco1 (stereo unspecified),0.95%,2.04%,-0.34%
CCN(CC)CCNC(=O)c1ccc(NC(=O)c2cc(-c3ccncc3)nc3ccccc23)cc1,0.16%,-0.76%,-1.61%
CCNc1cc(C(=O)N[C@@H](Cc2ccccc2)[C@H](O)CN[C@@H]2CCc3ccccc32)cc(N2CCCCS2(=O)=O)c1,1.06%,1.96%,1.17%
Cc1cccc2nc(-c3ccc(-c4ccc(CN5CCN(CCO)CC5)cc4)cc3)[nH]c12,25.5%,31.3%,17.5%
COc1ccc(CNC2CCN(C)CC2)cc1-c1ccc(S(=O)(=O)NCc2ccccc2)cc1,3.88%,4.24%,5.02%
CCOc1ccc(C(=O)Nc2cc(Br)c3c(c2)CNCC3)cc1C(F)(F)F,-0.39%,-2.66%,-2.48%
Cc1ccc(-n2c(=O)c3c(n4c(SC(C)C)nnc24)-c2ccccc2CC32CCCCC2)cc1,7.08%,6.98%,5.47%
O=C(CSc1nccn1C1CCCCC1)Nc1cc(C(F)(F)F)ccc1Cl,8.56%,9.47%,7.3%
O=C(/C=C/c1ccc(Cl)c(Cl)c1)NCCCCCN1CCC(c2c[nH]c3ccc(O)cc23)CC1,2.16%,1.31%,1.25%
CN(C(=O)/C=C/c1c(Cl)cccc1Cl)C1CCN(CCCCCNC(=O)/C=C/c2ccc(Cl)c(Cl)c2)CC1,2.14%,2.38%,1.38%
Cc1cc(O)nc(NC(=N)NOCc2ccccc2)n1,-1.66%,1.03%,1.07%
Cc1c(Cl)ccc2sc(N3CCN(C(=O)c4ccc([N+](=O)[O-])o4)CC3)nc12,71.9%,57.6%,30%
COc1ccc2c(N/N=C/c3ccccc3[N+](=O)[O-])ccnc2c1,4.94%,-0.53%,3.75%
COc1ccc2nc(N3CCNCC3)nc(NCCCc3ccccc3)c2c1,5.1%,2.65%,0%
Cc1ccc2[nH]c(NC#N)nc2c1,0.53%,0.67%,0.78%
O=C(N[C@@H](Cc1ccccc1)[C@H](O)CNC1CCCCC1)c1cc(C2CCCC2)cc(N2CCCC2=O)c1,-1.39%,-1.21%,-3.12%
CN(CCCCCNC(=O)/C=C/c1ccc(Cl)c(Cl)c1)CCCCc1c[nH]c2ccccc12,0.57%,0.62%,1.11%
O=C(Nc1ccccc1)N(Cc1cccc(-c2ccc(CNC3CCCC3)cc2)c1)C1CCN(Cc2ccccc2)CC1,5.58%,4.72%,2.99%
N=c1c2c(n(Cc3ccccc3)c3c1CCC3)CCCC2,26.6%,28.1%,7.1%
COc1cccc(C(=O)NC(NC(=S)Nc2ccc(OC)cc2[N+](=O)[O-])C(Cl)(Cl)Cl)c1 (stereo unspecified),-1.36%,0.44%,-2.26%

SMILES,inhibition [1],inhibition [2],inhibition [3]
Cc1cc2nc(-c3ccc(OCC(=O)NCc4cccc(C(F)(F)F)c4)cc3)[nH]c2cc1C,-2.75%,-1.2%,-1.65%
Cc1ccc(NC(=O)c2ccc(CN3CCCN(Cc4cccc(O)c4)CC3)cc2)cc1,-1.8%,-0.37%,1.37%
COC(=O)c1ccc2nc(-c3ccc(C(=O)NCc4ccc(Cl)c(Cl)c4)cc3)[nH]c2c1,3.81%,3.6%,3.51%
Cc1nc(NCc2ccccc2)cc(NCC(O)c2ccc(O)cc2)n1 (stereo unspecified),8.37%,8.57%,7.2%
Cn1c(-c2ccccc2)cc2c3c(=O)cc(C(F)(F)F)[nH]c3ccc21,13.8%,13.1%,14.1%
COc1ccc(-c2cnc3[nH]cc(-c4ccncc4)c3c2)cc1OC,68.3%,72.8%,65.3%
COc1ccc(C2CCN(CCN3CCC(NC(=O)c4ccc(-c5cccc(C(F)(F)F)c5C(F)(F)F)cc4)CC3)CC2)c(OC)c1,0.36%,1.29%,-0.58%
Cc1nn(-c2ccnc3cc(Cl)ccc23)c(C)c1C(=O)NCc1cc(Cl)cc(Cl)c1,0.16%,-0.98%,1.27%
CC(C)C[C@H](NC(=O)c1ccc(OCCN2CCOCC2)cc1)C(=O)N[C@H](/C=N/N1CCN(C)C1=O)CCc1ccccc1,3.09%,5.16%,3.85%
Cn1nc(C(F)(F)F)c(-c2ccc(Br)cc2)c1NC(=O)Cc1ccccc1F,-1.83%,3.22%,-2.17%
CN(C)CC(O)COc1ccc(Nc2ncc([N+](=O)[O-])c(Nc3ccccc3O)n2)cc1 (stereo unspecified),2.66%,3.7%,1.45%
CN1CCN(CC(O)CNC(=O)Nc2ccc(Br)cc2)CC1 (stereo unspecified),3.01%,3.45%,-0.7%
COc1cc(C(C)C)nc2ccc(NC(=O)c3ccc(C(=O)Nc4ccc5nc(C(C)C)cc(OC)c5c4)cc3)cc12,6.44%,5.94%,3.76%
C=C(C)Cn1cc(C2CCN(CCN3CCC(CNC(=O)c4ccc(-c5ccc(C#N)cc5)cc4)CC3)CC2)c2ccccc21,7.94%,4.28%,5.17%
Cc1ccc(NC(=O)NC2CCN(c3ccnc4ccccc34)C2)cc1 (stereo unspecified),5.83%,5.57%,7.34%
O=C(/C=C/c1ccc(Cl)c(Cl)c1)NCCCCCN1CCC(CCNC(=O)Cc2ccc(Cl)cc2)CC1,1.7%,0.82%,4.06%
COc1ccc(CNCC(C)(C)c2nc(-c3ccc(Cl)c(O)c3)c(-c3ccncc3)[nH]2)cc1,0.93%,0.9%,-2.74%
CCNc1cc(C(=O)N[C@@H](Cc2ccccc2)[C@H](O)CNCCCc2ccc(OC)cc2)cc(N2CCCC2=O)c1,0.4%,0.76%,1.05%
CCCCCCC(C)c1cc(O)c2c(c1)OC(=O)CC2(CC)c1ccccn1 (stereo unspecified),1.55%,3.13%,1.77%
C=CCc1ccc(C[C@H](NC(=O)OC(C)(C)C)C(=O)OC)cc1,22.2%,40.4%,34.5%
O=[N+]([O-])c1cccc(-n2nc(NCc3ccc(Cl)cc3)nc2-c2ccc(F)c(C(F)(F)F)c2)c1,1.19%,2.33%,0.17%
Nc1nc(N)c2c(ccc3c2ccn3CCCF)n1,1.79%,5.24%,0.69%
O=C(NC1CCN(Cc2ccccc2)CC1)c1cccc(-c2nc3ccc(Cl)cc3[nH]2)c1,1.15%,2.61%,2.94%
Nc1c2ccccc2nc2ccc(-c3ccccc3)cc12,18.4%,14.6%,13.1%

SMILES,inhibition [1],inhibition [2],inhibition [3]
CC(=O)Nc1nc(C(=O)Nc2cccc(-c3cccc(-c4nc5cc(F)ccc5[nH]4)c3)c2)cs1,2.3%,3.28%,2.66%
O=C(Nc1cccc(CN2CCCN(Cc3ccccc3)CC2)c1)c1cc2ccccc2s1,1.27%,1.24%,-4.49%
Cc1ccc(NC(=O)Nc2ccc(Cl)cc2)cc1-c1ccc(C(=O)Nc2ccncc2)cc1,2.15%,1.58%,0.65%
COc1cccc(-c2ccc3c(-c4cccc(NC(C)=O)c4)cnc(N)c3c2)c1,5.41%,4.32%,3.78%
CC1CN(c2cnn(Cc3cccc(NC(=O)Nc4ccc(-c5ccccc5)cc4)c3)c(=O)c2Cl)CC(C)N1 (stereo unspecified),8.54%,5.56%,7.15%
COc1cccc(NC(=O)NC2CCN(c3ccnc(Nc4ccc(F)cc4)n3)C2)c1 (stereo unspecified),0.39%,6.07%,3.8%
OCCN1CCN(c2ccc(Nc3ccnc4cc5ccccc5cc34)cc2)CC1,28.2%,33.3%,21.7%
CC1(C)CCC(C)(C)c2c1ccc(C1CCN(CCCCNC(=O)c3ccc(-c4ccc(Cl)cc4)cc3)CC1)c2O,2.14%,1.66%,0.11%
COc1ccc2c(NN=Cc3ccccc3Cl)ccnc2c1,3.65%,4.27%,4.32%
Cc1cc(N/N=C/c2ccccc2[N+](=O)[O-])c2cc(C(F)(F)F)ccc2n1,-3.14%,0.97%,1.45%
Cc1cc2ccccc2n1CC(=O)N1CC(C(=O)N2CCCCC2)Oc2ccccc21 (stereo unspecified),-0.25%,3.02%,2.89%
O=C(NC1CCCCC1)N(Cc1cccc(-c2cccc(CNC3CCCC3)c2)c1)C1CCN(Cc2ccccc2)CC1,8.95%,6.23%,7.71%
COc1ccc(-c2nonc2NC(=O)c2ccc(OC(C)C)cc2)cc1OC,0.75%,3.06%,3.04%
COc1cccc2cc(C(=O)N[C@@H](CC(C)C)C(=O)NC(/C=N/NC(=O)c3ccccc3)CCc3ccccc3)oc12 (stereo partly specified),-0.59%,2.83%,0.75%
CCCCCN1CCCC(CNS(=O)(=O)c2cccc(C(=O)Nc3ccc(C(F)(F)F)cc3)c2)C1 (stereo unspecified),0.67%,-0.91%,-0.09%
Cc1ccc(Nc2nc(C)cc(NCc3ccc(-n4ccnc4)cc3)n2)cc1,5.83%,10.8%,10.4%
O=C(N[C@H]1CCN(Cc2ccc(OCCN3CCNCC3)c(Cl)c2)C1)c1ccc(Cl)c(Cl)c1,-1.27%,-3.15%,-2.23%
CCOc1ccc(-c2nonc2NC(=O)c2ccco2)cc1OCC,1.01%,-0.52%,0.72%
CNc1cc(-c2ccc3ccnc(N)c3c2)nc(N)n1,-1.76%,0.35%,-3.58%
CC(C)NCC(O)COc1ccc(Cc2ccc(OCC(O)CNC(C)C)cc2)cc1 (stereo unspecified),-0.23%,0.19%,-0.55%
Cc1cc(=NN=Cc2ccc(F)cc2)c2cc(F)ccc2[nH]1,2.6%,3.14%,-7.33%
CCc1ccc(Cc2cnc3nc(N)nc(N)c3c2C)cc1CC,-1.77%,0.71%,0.12%
CN(C)CCNCc1nc(-c2ccc3c(Nc4ccc(Oc5ccccc5)cc4)ccnc3c2)cs1,-2.05%,1.8%,5.9%
CCc1cn2c3c(cc(C(=O)N[C@@H](Cc4ccccc4)[C@H](O)CNCc4ccccc4C)cc13)N(C)S(=O)(=O)CC2,3.43%,2.3%,1.96%

# Reference: ChEMBL document CHEMBL3433997, “St. Jude Leishmania screening dataset” (2016)
